Data taken from PubChem BioAssay (NCI).
This is part of a sample that, as a whole, favours compounds with a hit. Of some 83,000 tested, about 20% had one in any assay.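 How to read the values: 0–100, growth inhibition (40 = 60% inhibited); 0, no net growth; -100 to 0, cell death (-40 = 40% of starting cells died; -100 = all dead).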 Unmarked numbers belong to inactive results. Calls of active or inactive are those of the source. How the source made its calls: active means growth percent below 10; inactive means the rest.

Legend:
Assay in all cases: NCI-60 one-dose screen, 48 h (100 = growth as untreated, 0 = no growth, -100 = all killed)
Settings in all cases: 10 µM unless noted
SR leukemia = system: SR leukemia
RPMI-8226 leukemia = system: RPMI-8226 leukemia
OVCAR-8 ovarian = system: OVCAR-8 ovarian
OVCAR-5 ovarian = system: OVCAR-5 ovarian
OVCAR-4 ovarian = system: OVCAR-4 ovarian
SK-OV-3 ovarian = system: SK-OV-3 ovarian
IGROV1 ovarian = system: IGROV1 ovarian
OVCAR-3 ovarian = system: OVCAR-3 ovarian
HS 578T breast = system: HS 578T breast
NCI/ADR-RES ovarian = system: NCI/ADR-RES ovarian

SMILES	growth (SR leukemia)	growth (RPMI-8226 leukemia)	growth (OVCAR-8 ovarian)	growth (OVCAR-5 ovarian)	growth (OVCAR-4 ovarian)	growth (SK-OV-3 ovarian)	growth (IGROV1 ovarian)	growth (OVCAR-3 ovarian)	growth (HS 578T breast)	growth (NCI/ADR-RES ovarian)
COC(=O)[C@]12CC[C@@H](C(/C=C/c3cccnc3)=N/O)[C@@H]1[C@H]1CC[C@@H]3[C@@]4(C)CC(=C/c5cccnc5)/C(=N/O)C(C)(C)[C@@H]4CC[C@@]3(C)[C@]1(C)CC2	11.4%	1.81% (active)	39%	60.6%	40.8%	64.7%	16.9%	37.4%	78.6%	33.6%
COC(=O)c1cc(=O)nc(N/N=C/c2ccc(C)cc2)s1	94.8%	89.9%	105%	101%	96.9%	110%	105%	120%	110%	106%
O=S(=O)(NCCNc1cc(-c2cn(-c3ccccc3)nc2-c2cccc(O)c2)ccn1)c1cccc(F)c1	18.9%	22.9%	34.2%	54.8%	39.4%	50.3%	43.5%	50.8%	37.6%	33.1%
COc1cc(NC(C)CN(CC(C)C)C(C)C)c2ncccc2c1 (stereo not given)	90.2%	102%	90.1%	109%	40.2%	101%	110%	92.9%	115%	93.3%
COc1ccc(O)c(-c2cc(-c3ccc(Cl)cc3)c(C#N)c(=O)[nH]2)c1	33.5%	62.3%	68.3%	106%	74.4%	82.8%	78.5%	73.4%	58.7%	62.5%
Cn1c(/C(C#N)=C/c2ccc3ccccc3c2)cc2ccccc21	19.5%	5.55% (active)	30.3%	34.4%	56.5%	58.8%	21.2%	-0.996% (active)	23.8%	-18.4% (active)
Cc1[c-]onc1C.Cc1[c-]onc1C.[Ag].[Ag].[NH-]S(=O)(=O)c1ccc(N=Nc2cc(N=Nc3ccc(S([NH-])(=O)=O)cc3)c3c(NC(=O)C(Cl)Cl)cccc3c2OC(=O)C(Cl)Cl)cc1	81.4%	80.4%	69.1%	125%	93.9%	111%	73%	59.7%	85.2%	96.9%
COc1cccc2c1C(=O)c1c(O)c3c(c(O)c1C2=O)C[C@@](O)(C(=O)CO)C[C@@H]3OC1C[C@H](N)[C@H](O)[C@H](C)O1 (stereo not given in full)	-10.5% (active)	0.341% (active)	4.15% (active)	9.77% (active)	4.65% (active)	8.44% (active)	4.86% (active)	-2.36% (active)	-12.9% (active)	72.9%
N#CCCCCCn1c2ccccc2c2c3[nH]c(=O)[nH]c(=O)c3c3c4ccccc4n(CCCCCC#N)c3c21	20.3%	53.4%	27.4%	92.4%	58.7%	72.7%	22.4%	49.2%	51.6%	89.4%
OCC12CCCC(CO)(COC1)C2O (stereo not given)	116%	103%	109%	106%	104%	102%	116%	117%	115%	97.3%
CN1CCN(CC#CCn2c3c(c4ccccc42)C[C@]2(C)[C@H]4CC[C@@H]5[C@H]6[C@H]7OC(=O)[C@@]6(CCC7(C)C)CC[C@@]5(C)[C@]4(C)CC[C@H]2C3(C)C)CC1	0.535% (active)	59.2%	60.3%	112%	74.1%	106%	90.9%	80.2%	101%	77%
COc1ccc(-c2cc(-c3c(C)oc4cc5occc5c(OC)c4c3=O)nc(N)c2C#N)cc1OC	5.99% (active)	55.2%	61.2%	92.9%	74.6%	75.7%	51.8%	77.4%	53.5%	61.9%
NCCn1cc(-c2nc(-c3c[nH]c4ncccc34)cs2)c2cc(F)ccc21	-5.68% (active)	59.2%	76.1%	92.6%	59.8%	78.9%	47.1%	85.6%	81.9%	86.4%
COc1ccc2[nH]c(-c3ccc(Cl)cc3)cc(=O)c2c1	100%	96.3%	103%	97.7%	98.5%	99.6%	102%	106%	99.7%	102%
COC(=O)[C@]12CC[C@@H](C)[C@H](C)[C@@H]1C1=CC(=O)[C@@H]3[C@@]4(C)C[C@@H](OC(C)=O)[C@H](OC(C)=O)[C@@](C)(COC(C)=O)[C@@H]4C(=O)C[C@@]3(C)[C@]1(C)CC2	29.1%	3.4% (active)	10.4%	84.4%	60.4%	76.4%	61.4%	40.2%	75.9%	13.2%
CC(=O)OCCCCCCn1c2ccccc2c2c3c(c4c5ccccc5n(C)c4c21)C(=O)N(O)C3=O	17.1%	31.2%	66.3%	98.6%	70.5%	86.9%	49.6%	77.2%	124%	52.1%
N#CC1c2ccccc2-c2ccccc2N1C(=O)c1ccccc1 (stereo not given)	65.2%	26.4%	22.3%	41.8%	38.1%	54.3%	24.2%	-8.36% (active)	7.52% (active)	-47.4% (active)
CCCCN1CCCCn2c1nc1c2c(=O)n(C)c(=O)n1C	87.6%	103%	95.5%	117%	107%	110%	106%	102%	100%	99.9%
COC(c1ccccc1)(c1ccccc1)c1ccccc1	114%	171%	98.8%	113%	99.3%	107%	123%	108%	103%	108%
C=C(C)[C@@H]1CC[C@]2(C=O)CC[C@]3(C)[C@H](CC[C@@H]4[C@@]5(C)C/C(=C/c6cccnc6)C(=O)C(C)(C)[C@@H]5CC[C@]43C)[C@@H]12	40.6%	35.5%	63.5%	128%	64.6%	117%	-31.2% (active)	74.3%	87.4%	78.5%
COc1cc(OC)c2c(c1)c1nc3cc(C)c(C)cc3nc1n2CCN(C)C	49.4%	65.2%	79.3%	105%	87.8%	93.7%	87.2%	109%	91.9%	82%
CCOC(=O)c1ccc2c(c1)[n+](=O)c(C(=O)C1CCCS1)c(C(F)(F)F)n2[O-] (stereo not given)	-42.8% (active)	-45.3% (active)	-36.4% (active)	-79.8% (active)	-83.3% (active)	-97.6% (active)	-60.3% (active)	-96.6% (active)	-10.8% (active)	-70.4% (active)
COc1ccc(/C=C2\N=C(c3ccccc3)N(c3cc(OC)c(OC)cc3C(=O)N3N=C(C)CC3=O)C2=O)cc1	92.1%	47.7%	89.4%	103%	101%	99.3%	99.8%	105%	91.7%	78.6%
